Source: PubChem BioAssay
Results filed as inconclusive are left out. Activity calls are given as the source filed them.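 The calls were made as follows, unless noted: active = inhibition above the screen-wide mean plus 3 SD, about 51%; inactive = the rest.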

What was measured:
[1] = yeast TOR pathway RPL19A-GFP modulators, primary screen, cell-based, S. cerevisiae, multiplex flow cytometry (AID 1862; in the data active = percent of DMSO control GFP below about 86%;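 also: lower values mimic rapamycin by blocking the RPL19A rise seen in DMSO cells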); details: S. cerevisiae RPL19A-GFP strain, flow cytometry fluorescence, 3 h; at 10 µM; stronger effect = lower value
[2] = modulators of MEP2-GFP levels in yeast, primary screen, S. cerevisiae, multiplex flow cytometry (AID 1867;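 active = GFP response, as percent of the DMSO control, above the screen-wide mean plus 3 SD, about 139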;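 also: median GFP channel fluorescence of barcode-gated MEP2-GFP cells measured by flow cytometry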); details: S. cerevisiae MEP2-GFP strain, 3 h, at 10 µM, stronger effect = higher value, 100% means same as DMSO wells
[3] = modulators of CIT2-GFP expression in yeast, primary screen, S. cerevisiae, GFP fusion, multiplex flow cytometry (AID 1870;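 active = percent response above a set limit, the screen-wide mean plus 3 SD, cut at about 130% in these data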;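 also: barcoded CIT2-GFP strain pooled with four other GFP strains with rapamycin as positive control; median GFP fluorescence per well over plate mean of DMSO wells so 100% = DMSO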); details: 3 h, at 10 µM, stronger effect = higher value
[4] = modulators of LAP4-GFP expression in yeast, primary screen, S. cerevisiae, multiplex flow cytometry (AID 1873;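 active = GFP signal, as percent of the solvent control, above the screen mean plus 3 SD, about 149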); details: 3 h, at 10 µM, stronger effect = higher value
[5] = modulators of AGP1-GFP expression in yeast TOR pathway, primary screen, cell-based, multiplex flow cytometry, S. cerevisiae (AID 1887;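 active = GFP signal above the screen-wide mean plus 3 SD, that is over about 124.5% of the solvent control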;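 also: AGP1-GFP fusion strain of S. cerevisiae within a five-strain barcoded multiplex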); details: 3 h, at 10 µM, stronger effect = higher value
[6] = inhibitors of CD8+ T cell-vesicle binding, pilot screen, LFA-1/ICAM-1 modulator project, MLPCN validation set, flow cytometry (AID 2523;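 active = response below a set limit, under 55% cells CD8-positive and vesicle-bound, and CD8 cells' 90th-percentile brightness under 279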;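 as to vesicle binding response: mean PE anti-B7-1 fluorescence of CD8+ cells relative to row control; 100% = QL9-loaded vesicles with DMSO vehicle in the same plate row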); details: 2C mouse CD8+ T cells, at 7 µM, stronger effect = lower value; double positive events: measured here: CD8+/vesicle+ event percentage
[7] = molecular target: Integrin beta-1 (Homo sapiens) + Integrin alpha-4 (Homo sapiens) (UniProt P13612+P05556); test: inhibition of HUTS-21 binding to VLA-4, pilot screen, VLA-4 allosteric modulator project, U937 cells, HUTS-21 mAb, flow cytometry, validation set (AID 2674;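 active = inhibition above 50%, about 3 SD of the validation set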;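 also: antibody binding induced by the VLA-4 ligand LDV present at three times its Kd; 0% = LDV ligand with antibody and no compound and 100% = antibody without LDV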); details: HUTS-21 LIBS mAb binding, at 6.7 µM, stronger effect = higher value, binding induced by LDV ligand
Integrin beta-1 (Homo sapiens) + Integrin alpha-4 (Homo sapiens), sequence (P05556 whole entry, looked up): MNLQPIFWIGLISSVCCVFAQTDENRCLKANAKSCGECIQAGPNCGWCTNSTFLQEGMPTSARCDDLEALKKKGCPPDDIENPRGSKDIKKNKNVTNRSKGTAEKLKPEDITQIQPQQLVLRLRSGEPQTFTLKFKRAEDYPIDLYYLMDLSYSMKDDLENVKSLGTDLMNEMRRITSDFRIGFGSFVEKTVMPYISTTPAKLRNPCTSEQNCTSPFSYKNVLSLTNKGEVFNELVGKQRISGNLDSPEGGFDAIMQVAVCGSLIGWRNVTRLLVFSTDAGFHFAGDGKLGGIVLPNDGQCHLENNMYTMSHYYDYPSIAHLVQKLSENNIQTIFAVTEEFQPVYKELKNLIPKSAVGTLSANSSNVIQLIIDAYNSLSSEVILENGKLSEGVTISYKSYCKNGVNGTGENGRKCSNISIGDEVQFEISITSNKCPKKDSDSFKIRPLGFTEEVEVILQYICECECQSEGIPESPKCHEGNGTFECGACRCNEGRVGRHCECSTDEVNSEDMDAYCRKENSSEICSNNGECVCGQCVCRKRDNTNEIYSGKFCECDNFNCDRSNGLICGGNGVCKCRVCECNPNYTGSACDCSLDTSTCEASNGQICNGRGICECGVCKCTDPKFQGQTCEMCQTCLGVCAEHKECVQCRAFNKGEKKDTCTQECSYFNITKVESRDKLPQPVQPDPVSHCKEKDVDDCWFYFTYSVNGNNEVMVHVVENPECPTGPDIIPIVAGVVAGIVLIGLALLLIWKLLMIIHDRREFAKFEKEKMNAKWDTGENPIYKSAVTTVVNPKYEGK
Integrin beta-1 (Homo sapiens) + Integrin alpha-4 (Homo sapiens), sequence (P13612 whole entry, looked up): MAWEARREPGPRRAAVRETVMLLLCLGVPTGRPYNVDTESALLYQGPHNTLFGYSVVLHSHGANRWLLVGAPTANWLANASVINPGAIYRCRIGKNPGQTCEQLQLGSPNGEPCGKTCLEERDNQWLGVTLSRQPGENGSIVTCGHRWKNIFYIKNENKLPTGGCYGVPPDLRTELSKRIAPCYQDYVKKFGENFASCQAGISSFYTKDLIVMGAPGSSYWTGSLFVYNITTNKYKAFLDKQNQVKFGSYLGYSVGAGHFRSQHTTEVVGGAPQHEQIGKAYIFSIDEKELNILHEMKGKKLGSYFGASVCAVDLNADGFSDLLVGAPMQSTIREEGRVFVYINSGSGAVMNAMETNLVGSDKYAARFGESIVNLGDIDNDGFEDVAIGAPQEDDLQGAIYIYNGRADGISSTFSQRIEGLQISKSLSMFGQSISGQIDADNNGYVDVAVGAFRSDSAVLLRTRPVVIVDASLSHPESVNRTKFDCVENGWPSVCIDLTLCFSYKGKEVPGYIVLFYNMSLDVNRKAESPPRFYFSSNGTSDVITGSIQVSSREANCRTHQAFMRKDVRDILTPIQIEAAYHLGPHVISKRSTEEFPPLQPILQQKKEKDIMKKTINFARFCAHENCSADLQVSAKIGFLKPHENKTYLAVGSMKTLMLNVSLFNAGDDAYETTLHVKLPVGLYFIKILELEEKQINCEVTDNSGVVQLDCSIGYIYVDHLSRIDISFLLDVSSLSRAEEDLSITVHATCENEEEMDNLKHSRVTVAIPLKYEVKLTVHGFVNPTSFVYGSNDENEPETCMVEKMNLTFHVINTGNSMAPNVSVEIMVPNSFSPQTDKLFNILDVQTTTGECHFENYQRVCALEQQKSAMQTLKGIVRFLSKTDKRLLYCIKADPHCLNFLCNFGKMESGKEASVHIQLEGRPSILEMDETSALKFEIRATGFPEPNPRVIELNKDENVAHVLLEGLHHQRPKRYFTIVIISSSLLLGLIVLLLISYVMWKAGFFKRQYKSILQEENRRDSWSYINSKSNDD

[8] = superoxide lowering in aged yeast cells, pilot screen, validation compound set (AID 2706;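 active = superoxide response below 65% of plate, a cut near 3 SD across the whole screen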;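 also: yeast exposed to compound for one week at 30 degrees C before staining; 100% = mean of all compound wells on the same plate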); details: S. cerevisiae aging, superoxide DHE fluorescence; at 10 µM; stronger effect = lower value
[9] = molecular target: Beta-adrenergic receptor kinase 1 (Homo sapiens) (UniProt P25098); test: GRK2 binders displacing RNA aptamer, biochemical, validation, human GRK2, bead flow cytometry (AID 488806;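 active = aptamer binding inhibition above 30%, about 3 SD of noise from non-fluorescent compounds; inactive = inhibition at or below 30%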); details: bead-bound GRK2, FAM-aptamer displacement, at 10 µM, stronger effect = higher value
Beta-adrenergic receptor kinase 1 (Homo sapiens), sequence (P25098 whole entry, looked up): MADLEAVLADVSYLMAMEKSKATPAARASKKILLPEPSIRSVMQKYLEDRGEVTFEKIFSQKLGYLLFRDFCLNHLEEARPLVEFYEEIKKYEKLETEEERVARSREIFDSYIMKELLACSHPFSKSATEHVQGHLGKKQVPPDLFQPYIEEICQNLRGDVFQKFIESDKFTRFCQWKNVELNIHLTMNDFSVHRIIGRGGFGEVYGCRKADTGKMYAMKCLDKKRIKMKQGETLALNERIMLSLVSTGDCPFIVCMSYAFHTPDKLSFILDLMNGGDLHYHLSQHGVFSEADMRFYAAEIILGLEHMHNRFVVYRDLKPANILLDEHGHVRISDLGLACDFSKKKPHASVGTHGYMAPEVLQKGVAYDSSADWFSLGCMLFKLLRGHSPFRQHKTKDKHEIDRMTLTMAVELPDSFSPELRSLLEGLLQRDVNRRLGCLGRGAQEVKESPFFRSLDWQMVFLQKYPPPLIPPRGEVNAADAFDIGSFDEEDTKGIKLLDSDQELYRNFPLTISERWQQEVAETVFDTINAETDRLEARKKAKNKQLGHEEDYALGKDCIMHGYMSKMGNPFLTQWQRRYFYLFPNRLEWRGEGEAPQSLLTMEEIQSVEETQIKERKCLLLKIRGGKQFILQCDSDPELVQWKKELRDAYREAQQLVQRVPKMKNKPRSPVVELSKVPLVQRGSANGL

[10] = molecular target: Beta-2 adrenergic receptor (Homo sapiens) (UniProt P07550); test: beta2AR agonists driving receptor internalization, pilot screen, cell-based, FAP fluorogen, flow cytometry, validation set (AID 504459;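 active = percent response above 42, roughly 3 SD of non-fluorescent test compounds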;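 also: agonist-driven loss of surface beta2AR via internalization measured by FAP dye flow cytometry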); details: Am2.2-beta2AR cells, FAP surface receptor flow cytometry; at 10 µM; stronger effect = higher value
Beta-2 adrenergic receptor (Homo sapiens), sequence (P07550 whole entry, looked up): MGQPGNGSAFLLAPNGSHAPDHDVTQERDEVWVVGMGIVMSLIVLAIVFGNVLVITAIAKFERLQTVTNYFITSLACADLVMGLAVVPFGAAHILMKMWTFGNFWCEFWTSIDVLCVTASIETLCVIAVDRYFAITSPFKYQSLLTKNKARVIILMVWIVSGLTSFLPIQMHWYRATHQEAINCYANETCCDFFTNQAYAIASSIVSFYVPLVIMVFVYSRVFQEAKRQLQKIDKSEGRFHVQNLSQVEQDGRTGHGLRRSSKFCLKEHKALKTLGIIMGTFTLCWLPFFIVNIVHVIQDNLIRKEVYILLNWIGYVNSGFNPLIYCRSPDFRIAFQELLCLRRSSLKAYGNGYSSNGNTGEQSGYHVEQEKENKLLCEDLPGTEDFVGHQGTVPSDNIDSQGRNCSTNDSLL

[11] = molecular target: AP-2 complex subunit beta (Homo sapiens) (UniProt P63010); test: inhibitors of arrestin peptide binding to AP2, pilot screen, biochemical, validation set, GST-AP2 beads, flow cytometry (AID 504541;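 active = inhibition above 54%, about 3 SD of non-fluorescent compounds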;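 also: AP2 carries R879A mutation and is captured from E. coli lysate; bead-bound FITC arrestin peptide fluorescence measuring arrestin peptide binding to AP2; 0% = DMSO wells and 100% = excess unlabeled arrestin peptide control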); details: FITC arrestin peptide, at 10 µM, stronger effect = higher value, AP2 beta2 appendage fragment, R879A mutant
AP-2 complex subunit beta (Homo sapiens), sequence (P63010 whole entry, looked up, the tested form may be a part, one chain of several): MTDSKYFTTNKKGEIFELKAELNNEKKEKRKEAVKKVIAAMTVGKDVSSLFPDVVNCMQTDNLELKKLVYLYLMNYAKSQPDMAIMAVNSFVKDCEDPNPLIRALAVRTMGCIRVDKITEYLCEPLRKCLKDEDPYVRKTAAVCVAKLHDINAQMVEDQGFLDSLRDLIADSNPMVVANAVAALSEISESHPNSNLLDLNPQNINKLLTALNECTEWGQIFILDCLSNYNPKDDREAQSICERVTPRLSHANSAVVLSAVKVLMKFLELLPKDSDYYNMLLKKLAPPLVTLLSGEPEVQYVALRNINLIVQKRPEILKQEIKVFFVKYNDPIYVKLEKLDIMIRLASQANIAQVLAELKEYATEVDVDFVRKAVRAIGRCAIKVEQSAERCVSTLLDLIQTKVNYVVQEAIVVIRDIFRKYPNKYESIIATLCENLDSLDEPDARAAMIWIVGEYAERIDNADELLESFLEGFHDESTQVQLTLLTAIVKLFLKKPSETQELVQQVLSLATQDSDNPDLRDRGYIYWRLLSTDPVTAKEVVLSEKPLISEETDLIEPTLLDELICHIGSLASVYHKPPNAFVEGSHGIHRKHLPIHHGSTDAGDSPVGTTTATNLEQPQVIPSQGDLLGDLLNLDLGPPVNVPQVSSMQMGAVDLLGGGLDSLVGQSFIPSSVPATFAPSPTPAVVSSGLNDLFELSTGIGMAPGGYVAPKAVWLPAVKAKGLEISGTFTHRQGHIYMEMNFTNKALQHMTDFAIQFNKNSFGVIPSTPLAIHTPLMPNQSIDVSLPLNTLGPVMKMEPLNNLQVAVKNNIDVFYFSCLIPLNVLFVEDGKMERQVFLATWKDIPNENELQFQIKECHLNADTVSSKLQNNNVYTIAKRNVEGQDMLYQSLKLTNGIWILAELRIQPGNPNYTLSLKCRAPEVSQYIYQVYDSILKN

[12] = yeast V-ATPase proton transport modulators, S. cerevisiae, pHLuorin, HTS validation (AID 504600; in the data active = response above about 15%;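 also: plate controls were DMSO for no effect and reference compound for full effect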); details: S. cerevisiae pHLuorin cytosolic pH, at 10 µM, stronger effect = higher value
[13] = system: anti-desmoglein-3 scFv antibody binding to human DSG3; test: inhibitors of anti-DSG3 scFv binding to DSG3, pilot screen, biochemical, validation compound set, bead-based, flow cytometry (AID 588368;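 active = binding below the plate cutoff, the plate median minus 3 SD, with a reading above zero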;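 also: signal is the median channel fluorescence of bead-bound GFP antibody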); details: Protein G beads, DSG3-Fc, scFv-GFP binding, at 10 µM, stronger effect = lower value
[14] = inhibitors of fungal efflux pumps CDR1, CDR2, MDR1, pilot screen, validation compound set, multiplex, phenotypic (AID 588506;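 active = efflux inhibition above 0.42, the validation set average plus 4 SD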;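 also: Nile Red retained in cells so higher fluorescence means more efflux inhibition; 0 = negative control wells and 1 = enniatin B 25 µM full block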); details: S. cerevisiae pump-expressing triplex, Nile Red efflux flow cytometry; at 10 µM; stronger effect = higher value; the pumps come from Candida albicans
[15] = molecular target: ATP-binding cassette sub-family B member 6 (Homo sapiens) (UniProt Q9NP58); test: ABCB6 transporter inhibitors, pilot screen, K562-ABCB6 cells, flow cytometry, validation set (AID 588550); details: K562-ABCB6 porphyrin accumulation, 1 h, at 10 µM, stronger effect = higher value;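 also: 0% = DMSO wells and 100% = benzethonium chloride 70 µM positive control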
ATP-binding cassette sub-family B member 6 (Homo sapiens), sequence (Q9NP58 whole entry, looked up): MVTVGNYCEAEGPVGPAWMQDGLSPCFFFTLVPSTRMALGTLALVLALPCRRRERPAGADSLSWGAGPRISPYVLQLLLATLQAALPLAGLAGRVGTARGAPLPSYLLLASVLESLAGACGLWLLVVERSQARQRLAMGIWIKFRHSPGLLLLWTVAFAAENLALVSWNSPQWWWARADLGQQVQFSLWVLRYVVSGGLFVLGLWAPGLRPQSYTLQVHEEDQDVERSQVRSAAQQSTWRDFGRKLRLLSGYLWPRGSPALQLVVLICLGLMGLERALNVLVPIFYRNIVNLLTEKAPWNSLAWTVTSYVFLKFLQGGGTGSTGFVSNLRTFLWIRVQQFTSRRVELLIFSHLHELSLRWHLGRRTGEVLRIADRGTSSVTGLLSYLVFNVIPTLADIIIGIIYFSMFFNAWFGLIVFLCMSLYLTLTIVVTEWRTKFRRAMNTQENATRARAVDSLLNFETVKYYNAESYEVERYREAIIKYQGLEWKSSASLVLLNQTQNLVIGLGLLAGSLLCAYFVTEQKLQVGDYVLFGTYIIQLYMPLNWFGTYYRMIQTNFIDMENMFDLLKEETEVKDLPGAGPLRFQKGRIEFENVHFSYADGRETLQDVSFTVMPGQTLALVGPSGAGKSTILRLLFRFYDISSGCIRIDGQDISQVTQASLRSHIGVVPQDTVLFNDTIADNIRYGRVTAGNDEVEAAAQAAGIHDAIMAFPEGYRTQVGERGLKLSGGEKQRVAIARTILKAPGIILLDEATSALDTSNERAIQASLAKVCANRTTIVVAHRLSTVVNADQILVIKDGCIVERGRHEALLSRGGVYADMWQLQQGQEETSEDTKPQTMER

[16] = promoters of myeloid differentiation in arrested cells, primary screen, cell-based, GFP/MAC1 double positive, flow cytometry, validation set (AID 588685;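 active = differentiation response of at least 50%, scaled between solvent and reference control, from cells with both markers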;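 also: compound exposure lasts four days before antibody staining and flow analysis; 0% = DMSO wells and 100% = 5 µM fulvestrant positive control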); details: ER-HoxA9 marrow cells, stronger effect = higher value, normalized: vehicle 0, fulvestrant 100

CCCCOc1ccc(CC(=O)NO)cc1
inactive: percent of DMSO control GFP [1] 87.8% | GFP response vs DMSO [2] 113% | percent response of DMSO control [3] 106% | GFP response vs DMSO [4] 75.9% | GFP response, % of DMSO [5] 75% | vesicle binding response [6] 214% | inhibition [7] -3.24% | superoxide response (% of plate) [8] 121% | aptamer binding inhibition [9] -2% | response [10] -26.1% | inhibition [11] 3.29% | response [12] 1.03% | binding (% of control) [13] 104% | efflux inhibition (fraction of control) [14] 0.09 | inhibition [15] 9% | differentiation response [16] 2.46%
48.1%: double positive events [6]

COCCOC(=O)C1=C(C)NC(C)=C(C(=O)OC(C)C)C1c1cccc([N+](=O)[O-])c1 (stereo not drawn)
inactive: percent of DMSO control GFP [1] 102% | GFP response vs DMSO [2] 105% | percent response of DMSO control [3] 111% | GFP response vs DMSO [4] 94.7% | GFP response, % of DMSO [5] 99.4% | vesicle binding response [6] 182% | inhibition [7] 4.73% | superoxide response (% of plate) [8] 106% | aptamer binding inhibition [9] -1% | response [10] -6.98% | inhibition [11] -3.69% | response [12] 8.68% | binding (% of control) [13] 97.4% | efflux inhibition (fraction of control) [14] -0.17 | inhibition [15] -4% | differentiation response [16] -10.5%
58.9%: double positive events [6]

O=C(OCC(O)C(O)COC(=O)c1ccccc1)c1ccccc1 (stereo not drawn)
inactive: percent of DMSO control GFP [1] 102% | GFP response vs DMSO [2] 105% | percent response of DMSO control [3] 105% | GFP response vs DMSO [4] 106% | GFP response, % of DMSO [5] 107% | vesicle binding response [6] 102% | inhibition [7] -10.5% | superoxide response (% of plate) [8] 105% | aptamer binding inhibition [9] -1% | response [10] -4.55% | inhibition [11] 2.63% | response [12] -5% | binding (% of control) [13] 97.7% | efflux inhibition (fraction of control) [14] 0.17 | inhibition [15] 2% | differentiation response [16] -16.3%
58.5%: double positive events [6]

CCOc1ccc(C(=O)C(C)=O)c(OCC)c1
64.3%: double positive events [6]
inactive: percent of DMSO control GFP [1] 101% | GFP response vs DMSO [2] 99.7% | percent response of DMSO control [3] 104% | GFP response vs DMSO [4] 100% | GFP response, % of DMSO [5] 105% | vesicle binding response [6] 211% | inhibition [7] -1.09% | superoxide response (% of plate) [8] 105% | aptamer binding inhibition [9] 2% | response [10] -2.34% | inhibition [11] -2.17% | response [12] 1.92% | binding (% of control) [13] 97% | efflux inhibition (fraction of control) [14] -0.02 | inhibition [15] 19% | differentiation response [16] -13.3%

CC(=O)SC1CC2=CC(=O)CCC2(C)C2CCC3(C)C(CCC34CCC(=O)O4)C12 (stereo not drawn)
inactive: percent of DMSO control GFP [1] 103% | GFP response vs DMSO [2] 103% | percent response of DMSO control [3] 107% | GFP response vs DMSO [4] 109% | GFP response, % of DMSO [5] 107% | vesicle binding response [6] 247% | inhibition [7] -3.57% | superoxide response (% of plate) [8] 98.5% | aptamer binding inhibition [9] 5% | response [10] -4.96% | inhibition [11] -8.52% | response [12] 1.6% | binding (% of control) [13] 100% | efflux inhibition (fraction of control) [14] -0.04 | inhibition [15] -3% | differentiation response [16] 3.18%
64.4%: double positive events [6]

Cc1ccc(SCC(=O)Nc2nccs2)cc1
inactive: percent of DMSO control GFP [1] 101% | GFP response vs DMSO [2] 105% | percent response of DMSO control [3] 98.6% | GFP response vs DMSO [4] 120% | GFP response, % of DMSO [5] 99.7% | vesicle binding response [6] 4850% | inhibition [7] 6.4% | superoxide response (% of plate) [8] 110% | aptamer binding inhibition [9] 4% | response [10] -0.63% | inhibition [11] -4.67% | response [12] -0.83% | binding (% of control) [13] 95.3% | efflux inhibition (fraction of control) [14] -0.24 | inhibition [15] 4% | differentiation response [16] -2.4%
60.5%: double positive events [6]

COc1cc(CC(=O)NCCc2ccc(S(N)(=O)=O)cc2)cc(OC)c1OC
66.9%: double positive events [6]
inactive: percent of DMSO control GFP [1] 104% | GFP response vs DMSO [2] 103% | percent response of DMSO control [3] 102% | GFP response vs DMSO [4] 114% | GFP response, % of DMSO [5] 111% | vesicle binding response [6] 177% | inhibition [7] 1.44% | superoxide response (% of plate) [8] 95.2% | aptamer binding inhibition [9] -4% | response [10] -8.65% | inhibition [11] -9.64% | response [12] 0.1% | binding (% of control) [13] 114% | efflux inhibition (fraction of control) [14] -0.04 | inhibition [15] 4% | differentiation response [16] 0.92%

Cc1ccc2c(c1)C(O)(C1COC(C)(C)CC1=O)C(=O)N2C (stereo not drawn)
59.3%: double positive events [6]
inactive: percent of DMSO control GFP [1] 107% | GFP response vs DMSO [2] 105% | percent response of DMSO control [3] 104% | GFP response vs DMSO [4] 99.1% | GFP response, % of DMSO [5] 98.8% | vesicle binding response [6] 214% | inhibition [7] 12.3% | superoxide response (% of plate) [8] 103% | aptamer binding inhibition [9] 2% | response [10] -0.64% | inhibition [11] -0.06% | response [12] -9.91% | binding (% of control) [13] 102% | efflux inhibition (fraction of control) [14] 0.05 | inhibition [15] 12% | differentiation response [16] 23.2%

Cc1cccc(Nc2ncccc2C(=O)O)c1C
inactive: percent of DMSO control GFP [1] 103% | GFP response vs DMSO [2] 103% | percent response of DMSO control [3] 109% | GFP response vs DMSO [4] 90.1% | GFP response, % of DMSO [5] 108% | vesicle binding response [6] 203% | inhibition [7] 2.66% | superoxide response (% of plate) [8] 105% | aptamer binding inhibition [9] 1% | response [10] -6.59% | inhibition [11] 1.75% | response [12] -0.8% | binding (% of control) [13] 98.4% | efflux inhibition (fraction of control) [14] 0.08 | inhibition [15] 6% | differentiation response [16] -9.53%
62.7%: double positive events [6]
